A short description of test [1]: E. coli DRC41 culture turbidity changes, primary screen, E. coli filamentation inducer project, strain DRC41, OD650, 48 h (AID 1152).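 Further: E. coli MC1000 strain DRC41 lacking acrAB efflux pump and sulA.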 Particulars: E. coli DRC41 (acrAB sulA), higher = more signal, called active from +8 up or from −8 down.
The nature of test [2]: small-molecule binders of probe aLefty1, primary screen, biochemical, small-molecule microarray, 635/667 nm fluorescence (AID 1153).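 Further: score merges spot fluorescence with signal-to-noise ratio from the scanned slide images.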 Particulars: higher = more signal.
The nature of test [3]: PSAC antagonists in infected red cells, primary screen, cell-based, P. falciparum Indochina, OD700, 1 h (AID 1154). Particulars: P. falciparum Indochina infected RBC osmotic lysis, higher = more signal, called active from +8 up or from −8 down.
Test [4] can be described thus: PSAC antagonists in infected red cells, primary screen, cell-based, P. falciparum Indochina, OD700, 2 h (AID 1155).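 Further: lysis reports solute entry through the parasite surface anion channel PSAC; channel blockers reduce lysis of infected cells.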 Particulars: P. falciparum Indochina infected erythrocytes, osmotic lysis OD700; higher = more signal, called active from +8 up or from −8 down.
A short description of test [5]: osmotic lysis modulators in infected erythrocytes, primary screen, PSAC antagonist project, cell-based, P. falciparum Indochina, OD700, 3 h (AID 1156). Particulars: higher = more signal, called active from +8 up or from −8 down.
Test [6] in a line: PSAC antagonists in infected red cells, primary screen, cell-based, P. falciparum Indochina, OD700, 18 h (AID 1157). The note with it: P. falciparum Indochina infected erythrocytes, osmotic lysis OD700, 18 h; higher = more signal, called active from +8 up or from −8 down.
A short description of test [7]: modulators of S6 phosphorylation in cells, primary screen, cell-based, A549, cytoblot, luminescence, serum-stimulated (AID 1158).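 Further: serum-stimulated A549 lung adenocarcinoma cells; signal is phosphorylated S6 detected by cytoblot immunostaining with HRP secondary.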 Particulars: A549 phospho-S6 cytoblot, 5 h, higher = more signal.
In test [8] the target is NADPH oxidase 2 (Homo sapiens) (UniProt P04839). Briefly: NOX2-dependent H2O2 signal modulators, primary screen, NOX inhibitor project, cell-based, HEK293-NOX2, PMA-stimulated, Amplex Red fluorescence (AID 1159). Further: test concentration not given here. The note with it: 45 min, higher = more signal, called active from +8 up or from −8 down.
For test [9], the target named is NADPH oxidase 4 (Homo sapiens) (UniProt Q9NPH5). Put plainly: NOX4-dependent H2O2 signal modulators, primary screen, NOX inhibitor project, cell-based, HEK293-NOX4, tetracycline-induced, Amplex Red fluorescence (AID 1160). The note with it: 45 min, higher = more signal, called active from +8 up or from −8 down.
The target of test [10] is NADPH oxidase 5 (Homo sapiens) (UniProt Q96PH1). Put plainly: NOX5-dependent H2O2 signal modulators, primary screen, NOX inhibitor project, cell-based, HEK293-NOX5, Amplex Red fluorescence (AID 1161). Particulars: HEK293-NOX5, ionomycin, 45 min, higher = more signal.
The nature of test [11]: A549 cell viability effects, profiling panel, calcein-AM fluorescence, 48 h, basal (AID 1162). Further: test concentration not given here. The note with it: higher = more signal.
Test [12] is described as follows: adipocyte viability effects, profiling panel, cell-based, 3T3-L1 adipocytes, calcein-AM fluorescence, 48 h, basal (AID 1163). Further: test concentration not given here. Particulars: 3T3-L1 adipocytes viability, higher = more signal.
The nature of test [13]: HepG2 cell viability effects, profiling panel, calcein-AM fluorescence, 48 h, basal (AID 1164). Further: test concentration not given here. The note with it: higher = more signal.
Test [14] can be described thus: MM1S cell viability effects, profiling panel, calcein-AM fluorescence, 48 h, basal (AID 1165).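 Further: viability of MM1S multiple myeloma cells under basal unstimulated conditions; test concentration not given here.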 Particulars: higher = more signal.
Test [15] can be described thus: basal RPMI8226 viability, no added stimulus, profiling panel, cell-based, calcein-AM fluorescence, 48 h, PK04 Diversity Set (AID 1166).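 Further: cells grown under basal conditions without added stimulus; test concentration not given here.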 Particulars: RPMI8226 myeloma viability, higher = more signal.
A short description of test [16]: basal HepG2 mitochondrial membrane potential changes, profiling panel, cell-based, JC-1 fluorescence, 24 h, 100 nL compound (AID 1167). Further: test concentration not given here. Particulars: higher = more signal.
A short description of test [17]: basal 3T3-L1 adipocyte mitochondrial potential changes, profiling panel, cell-based, JC-1 fluorescence, 3T3-L1 adipocytes, 24 h, 100 nL compound (AID 1168). Further: test concentration not given here. Particulars: JC-1 mitochondrial fluorescence, higher = more signal, called active from +8 up or from −8 down.
Test [18] can be described thus: basal RPMI8226 mitochondrial membrane potential changes, profiling panel, cell-based, JC-1 fluorescence, 24 h, 100 nL compound (AID 1169). Further: test concentration not given here. Particulars: RPMI8226 myeloma, JC-1 mitochondrial potential fluorescence, higher = more signal.
Test [19] in a line: basal MM1S mitochondrial membrane potential changes, profiling panel, cell-based, JC-1 fluorescence, 24 h, 100 nL compound (AID 1170). Further: test concentration not given here. The note with it: higher = more signal.
A short description of test [20]: A549 lung cancer cell viability effects, profiling panel, resazurin fluorescence, 24 h, PK04 Diversity Set (AID 1171). Further: test concentration not given here. Particulars: higher = more signal, called active from +8 up or from −8 down. Background: Alamar Blue is a resazurin reagent that responds to reducing activity.

Our source for the z-score and composite z-score values is PubChem BioAssay.

Calls of active or inactive are those of the source.

NADPH oxidase 5 (Homo sapiens), sequence (Q96PH1 whole entry, looked up): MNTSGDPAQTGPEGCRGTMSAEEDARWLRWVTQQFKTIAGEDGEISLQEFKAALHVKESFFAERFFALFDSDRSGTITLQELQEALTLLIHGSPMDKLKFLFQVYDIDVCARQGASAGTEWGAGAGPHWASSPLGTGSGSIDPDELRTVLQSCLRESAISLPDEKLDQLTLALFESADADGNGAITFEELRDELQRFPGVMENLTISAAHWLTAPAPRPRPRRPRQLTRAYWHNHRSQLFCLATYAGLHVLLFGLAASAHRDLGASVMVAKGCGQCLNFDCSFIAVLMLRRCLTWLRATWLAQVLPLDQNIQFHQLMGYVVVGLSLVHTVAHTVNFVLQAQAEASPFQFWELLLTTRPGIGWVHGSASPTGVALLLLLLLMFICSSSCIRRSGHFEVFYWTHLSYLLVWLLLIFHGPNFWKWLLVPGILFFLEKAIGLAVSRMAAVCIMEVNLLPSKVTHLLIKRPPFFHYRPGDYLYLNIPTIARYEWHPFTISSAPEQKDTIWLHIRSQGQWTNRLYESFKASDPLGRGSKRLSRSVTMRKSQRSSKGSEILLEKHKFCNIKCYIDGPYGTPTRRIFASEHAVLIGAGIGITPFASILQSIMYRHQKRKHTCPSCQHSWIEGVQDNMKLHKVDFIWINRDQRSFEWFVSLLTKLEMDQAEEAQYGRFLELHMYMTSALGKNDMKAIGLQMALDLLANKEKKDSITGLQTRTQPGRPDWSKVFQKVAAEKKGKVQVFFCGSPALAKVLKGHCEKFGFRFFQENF
NADPH oxidase 4 (Homo sapiens), sequence (Q9NPH5 whole entry, looked up): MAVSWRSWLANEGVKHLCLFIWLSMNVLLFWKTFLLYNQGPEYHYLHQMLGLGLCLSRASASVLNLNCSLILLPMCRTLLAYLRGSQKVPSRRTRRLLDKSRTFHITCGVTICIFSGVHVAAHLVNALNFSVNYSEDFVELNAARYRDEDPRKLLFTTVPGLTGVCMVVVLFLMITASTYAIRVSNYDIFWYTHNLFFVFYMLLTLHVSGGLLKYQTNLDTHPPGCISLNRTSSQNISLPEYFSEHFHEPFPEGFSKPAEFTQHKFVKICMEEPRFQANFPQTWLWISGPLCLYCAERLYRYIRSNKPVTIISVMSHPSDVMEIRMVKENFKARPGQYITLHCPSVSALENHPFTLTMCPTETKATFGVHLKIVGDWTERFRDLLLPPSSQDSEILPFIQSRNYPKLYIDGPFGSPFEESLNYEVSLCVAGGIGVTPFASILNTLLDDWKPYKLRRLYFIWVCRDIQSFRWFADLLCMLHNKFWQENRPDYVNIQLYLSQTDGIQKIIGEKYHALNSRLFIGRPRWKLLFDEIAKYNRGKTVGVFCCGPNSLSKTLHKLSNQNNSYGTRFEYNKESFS
NADPH oxidase 2 (Homo sapiens), sequence (P04839 whole entry, looked up): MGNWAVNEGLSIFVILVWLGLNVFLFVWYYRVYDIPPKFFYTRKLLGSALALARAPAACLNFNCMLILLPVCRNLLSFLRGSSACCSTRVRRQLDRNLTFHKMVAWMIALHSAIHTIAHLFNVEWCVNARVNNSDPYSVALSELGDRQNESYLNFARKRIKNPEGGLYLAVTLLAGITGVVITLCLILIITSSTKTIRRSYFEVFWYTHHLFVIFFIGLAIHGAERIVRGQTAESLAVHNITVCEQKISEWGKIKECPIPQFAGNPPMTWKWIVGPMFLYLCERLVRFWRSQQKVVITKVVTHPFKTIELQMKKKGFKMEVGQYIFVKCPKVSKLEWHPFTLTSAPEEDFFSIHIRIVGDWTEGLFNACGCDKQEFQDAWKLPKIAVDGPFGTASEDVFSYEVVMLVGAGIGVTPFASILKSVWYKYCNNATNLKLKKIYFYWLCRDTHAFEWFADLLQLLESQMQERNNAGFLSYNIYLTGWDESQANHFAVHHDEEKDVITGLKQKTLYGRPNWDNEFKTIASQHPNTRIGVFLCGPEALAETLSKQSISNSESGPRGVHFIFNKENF

Regarding `C#C[C@H]1Oc2ccccc2S(=O)(=O)N2CCC[C@@H]12`, the z-score in test [1] was -0.789 (inactive); in [3], 0.264 (inactive); in [4], 0.276 (inactive); in [5], 0.0691 (inactive); in test [6] it was 0.0594 (inactive); in test [7] it was 0.213. In addition, the z-score in test [8] was 0.281 (inactive); in test [9] it was -1.29 (inactive); in test [10], -0.494; in [11] it was -0.308; in [12] it was -0.401; in [13] it was -1.19. For the same compound, the z-score in [14] is 0.132; in [15] it was -0.446; in test [16], -0.777; in test [17], -0.275 (inactive); in [18], -0.18; in test [19] it was -0.116. Moreover, the z-score in [20] is -0.424 (inactive). Also, the composite z-score in test [2] is -0.106.

`C=CCC(OC(C)=O)[C@@H]1[C@@H](N(Cc2cc3ccccc3o2)C(=O)c2cccc3ccccc23)c2cc(OCCCO)ccc2N1C(=O)Cc1ccc(OC)cc1` (stereo not given in full): the z-score in [1] is -0.901 (inactive); in test [3], 1.7 (inactive); in test [4], 0.923 (inactive); in test [5], 1.66 (inactive); in test [6] it was 0.629 (inactive); in test [7], 0.907. In addition, the z-score in test [8] was -1.79 (inactive); in [9] it was -0.428 (inactive); in [10], -1.57; in [11], 0.323; in test [12] it was 1.28; in [13] it was 0.222. In addition, the z-score in [14] was 0.381; in test [15], -1.05; in test [16] it was 2.46; in [17], -0.0309 (inactive); in test [18], 0.181; in test [19], 0.177. Moreover, the z-score in test [20] was -1.38 (inactive). Also, the composite z-score in [2] is -0.195.

As for `C[N+](C)(C)CCCC[C@@H]1NC(=O)[C@@H]2C[C@H](C(=O)NCCCCCCNC(=O)CS)[C@H](c3cccc(OCCO)c3)N2C1=O`, the z-score in test [1] was -0.0169 (inactive); in test [3] it was 5.87 (inactive); in test [4], 1.39 (inactive); in [5], -0.293 (inactive); in test [6], 0.644 (inactive); in [7] it was 0.133. Further, the z-score was 1.85 (inactive) in test [8]; 1.12 (inactive) in test [9]; 1.45 in [10]; -0.14 in [11]; -0.0406 in test [12]; 1.5 in [13]. Besides, the z-score in [14] is 0.954; in test [15], 0.186; in [16], 1.53; in test [17], 0.215 (inactive); in [18], 0.476; in test [19] it was -0.677. Moreover, the z-score in test [20] is -0.333 (inactive). In test [2], this compound gave a composite z-score of -0.012.

As for `COCCOC(=O)N1C(=O)[C@@]2(c3cc(C#Cc4ccc(OC)cc4)ccc31)[C@H](c1ccc(O)cc1)N1[C@H](c3ccccc3)[C@H](c3ccccc3)OC(=O)[C@H]1[C@@H]2C(=O)N1CCN(c2ncccn2)CC1`, the z-score in test [1] was 0.714 (inactive); in test [3] it was 1.45 (inactive); in test [4], 0.876 (inactive); in test [5], -0.969 (inactive); in [6] it was 0.59 (inactive); in [7], -0.63. The z-score in test [8] was 1.87 (inactive); in [9] it was -1.34 (inactive); in test [10] it was -0.0267; in test [11] it was -0.514; in test [12] it was 0.546; in [13], -0.0225. Further, the z-score in test [14] is -0.305; in test [15], -1.12; in [16] it was -0.445; in test [17] it was 2.33 (inactive); in [18], -0.525; in [19] it was -0.339. In addition, the z-score in test [20] is 0.484 (inactive). This compound returned a composite z-score in test [2] of -0.0601.

`CC[C@@H]1C=C(C(=O)O)[C@H](c2ccc(C(C)C)cc2)N1S(=O)(=O)c1ccc(C)cc1`: the z-score in test [1] is -0.646 (inactive); in [3] it was 0.998 (inactive); in test [4] it was 0.845 (inactive); in test [5], 0.105 (inactive); in [6], 0.709 (inactive); in test [7] it was -0.334. The z-score was 0.685 (inactive) in [8]; -0.418 (inactive) in test [9]; -0.0711 in test [10]; -0.658 in [11]; -0.178 in test [12]; -0.391 in test [13]. Further, the z-score in [14] was -0.683; in test [15], -0.251; in test [16] it was -0.961; in [17], 0.495 (inactive); in test [18], -0.971; in [19], -0.574. Also, in test [20], the z-score was -0.42 (inactive). Also, the composite z-score in test [2] was 1.36.

Regarding `O=C1OCC=C[C@H]2OC34C=CCN(Cc5ccccc5)C(=O)[C@H]3N(CCCO)C(=O)[C@@H]4[C@@H]12` (stereo not given in full), the z-score in test [1] is 2.57 (inactive); in test [3] it was 0.599 (inactive); in test [4], -1 (inactive); in test [5] it was 1.01 (inactive); in test [6], -1.05 (inactive); in test [7], 0.833. Further, the z-score in [8] was -0.548 (inactive); in [9] it was -1.29 (inactive); in test [10], -1.17; in test [11], -0.518; in [12], 0.676; in test [13], -1.28. In addition, the z-score in [14] is 0.772; in [15], 0.0919; in test [16] it was 0.0708; in test [17] it was -0.0748 (inactive); in test [18], 0.242; in test [19], 0.252. Besides, in [20], the z-score is -0.196 (inactive). This compound also showed a composite z-score in test [2] of 1.27.

In the case of `CC(C)C[C@@H]1NC(=O)[C@@H]2C[C@H](C(=O)NCCCCN(C)C)[C@H](c3ccc(O)cc3)N2C1=O`, the z-score in test [1] was -0.0654 (inactive); in [3], -0.202 (inactive); in test [4], -0.241 (inactive); in [5], -0.689 (inactive); in [6], -0.189 (inactive); in [7], 0.0488. Besides, the z-score in [8] was -0.298 (inactive); in test [9] it was 0.167 (inactive); in test [10] it was 0.21; in test [11], -0.583; in test [12] it was -0.339; in [13], -0.375. For the same compound, the z-score was 0.12 in test [14]; 0.579 in test [15]; -1.26 in [16]; -0.0811 (inactive) in [17]; -0.0507 in test [18]; 0.218 in [19]. Besides, the z-score in [20] is 0.408 (inactive). This compound also showed a composite z-score in test [2] of -0.0655.

As for `COc1ccc(C#Cc2ccc3c(c2)[C@]2(C(=O)N3)[C@H](c3ccc(OCCO)cc3)N3[C@H](c4ccccc4)[C@H](c4ccccc4)OC(=O)[C@H]3[C@@H]2C(=O)Nc2nc3ccccc3s2)cc1`, the z-score in test [1] was 1.84 (inactive); in test [3] it was 2.24 (inactive); in [4], 2.11 (inactive); in [5] it was 2.04 (inactive); in [6] it was 1.94 (inactive); in test [7], 0.418. Further, the z-score is 1.7 (inactive) in test [8]; 0.74 (inactive) in [9]; 0.177 in test [10]; 1.47 in [11]; 0.292 in [12]; 0.891 in [13]. In addition, the z-score in test [14] was -1.69; in [15], -1.37; in [16] it was -2.95; in [17], 6.28 (inactive); in test [18], -1.3; in test [19], -1.71. Moreover, in test [20], the z-score was -1.23 (inactive). The compound also came in with a composite z-score in test [2] of 0.547.

As to `CCOC(=O)C[C@H]1[C@H](OC(=O)c2ccccc2-c2ccccc2)[C@@H](NC(=O)c2ccc(-c3ccccc3)cc2)c2cc(OCCCO)ccc2N1C(=O)c1ccccc1`, the z-score in test [1] was 0.657 (inactive); in test [3], 0.568 (inactive); in test [4] it was 0.135 (inactive); in test [5], 1.02 (inactive); in test [6], 0.157 (inactive); in test [7], 1.1. For the same compound, the z-score in [8] is 0.35 (inactive); in test [9], 0.169 (inactive); in test [10], 1.46; in test [11] it was 0.168; in test [12] it was 0.405; in test [13] it was 0.188. For the same compound, the z-score in test [14] was 0.0425; in test [15], -0.602; in [16], 1.5; in test [17], 0.247 (inactive); in test [18], -0.312; in test [19], -0.0178. In [20], the z-score was 0.0248 (inactive). This compound displayed a composite z-score in [2] of 0.0121.
